# PubChem BioAssay (NCATS)
# Several values for one entry are separate records, joined by “and”; a condition that tells them apart may be missing. Equal values may be shown once. Results filed as inconclusive are left out. Entries that show only a call come without a potency. Where a structure was tested more than once in an assay, its records may differ in their call. Activity calls are given as the source filed them. Unless noted, the call rests on the fitted dose curve; in most records, active means well fitted curve in the direction sought with a large enough effect; inconclusive means small, poorly fitted or top-dose-only effect, or another doubt; inactive means no such curve, though single readings can be large; an effect the other way counts as inactive or inconclusive.
# Experiments:
# [1] = Cell Viability - BJ (AID 421; calls by dose curve;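 further: potency means the concentration at half of the fitted maximal effect; cells exposed to compound for 40 hours at 37 °C before readout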); conditions: BJ fibroblast viability, qHTS
# How it was run: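 Cytotoxicity as drop in intracellular ATP (CellTiter-Glo, 20 min RT) after 40 hr compound exposure of BJ fibroblasts at 37 °C. Titrations scaled between DMSO and 100 uM tamoxifen, Hill-fitted for AC50.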
# [2] = Cell Viability - SK-N-SH (AID 435; calls by dose curve;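 further: potency means the concentration at half of the fitted maximal effect; compound exposure lasted 40 h at 37 °C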); conditions: SK-N-SH neuroblastoma cell viability qHTS
# How it was run: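 Luminescent ATP signal served as the viability read-out after 40 hours of compound treatment of human neuroblastoma SK-N-SH cells. Concentration-response data, scaled between DMSO and 100 uM tamoxifen, gave AC50 values by standard Hill modeling.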
# [3] = Cellular Toxicity (caspase-3) Mesangial (AID 660);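 further: combined caspase 3 and 7 activity read by Caspase-Glo luminescence; cells exposed to compound for 16 h before the caspase read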
# How it was run: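 Caspase 3/7 activation measured by Caspase-Glo 3/7 luminescence (20 min, room temperature) following 16 h exposure of mesangial cells (1000/well); AC50 from Hill-equation fit, normalized to DMSO and 100 uM tamoxifen.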
# [4] = Cellular Toxicity (caspase-3) Renal Proximal Tubule (AID 667); conditions: renal proximal tubule cells; at 91.7 µM (top of the series), primary cells freshly taken from rat, solvent-only wells 0%, staurosporine 100% unless noted;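 further: cells exposed to compound for 16 hours at 37 °C before detection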
# How it was run: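 AC50 derived by standard Hill fit of concentration-response data, normalized between DMSO basal and 10 uM staurosporine as 100% stimulation. Cells: primary rat kidney proximal tubule, 16 h treatment at 37 °C.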
# [5] = Cell Viability - LYMP2-015 (AID 971); further: nearly all actives have a fitted effect of over 55% in size
# How it was run: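 Cytotoxicity readout: decrease in intracellular ATP (CellTiter-Glo luminescence) in 2500 LYMP2-015 lymphoblastoid cells/well after 24 h compound exposure at 37 C. Concentration-response data fitted with the standard Hill equation to give AC50.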
# [6] = Cell Viability - LYMP2-010 (AID 981); further: nearly all actives have a fitted effect of over 55% in size
# How it was run: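 CellTiter-Glo ATP luminescence measured cytotoxicity after 24 h compound exposure at 37 C. LYMP2-010 cells were seeded at 2500/well, with tetraoctylammonium bromide as control; concentration-response curves gave AC50 values by the Hill equation.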
# [7] = Cell Viability - LYMP2-012 (AID 982);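 further: cellular ATP by luciferase luminescence where a drop means cytotoxicity; cells exposed to compound for one day before reading; nearly all actives have a fitted effect of over 55% in size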
# [8] = Cell Viability - LYMP2-022 (AID 987); further: nearly all actives have a fitted effect of over 55% in size
# How it was run: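 Cytotoxicity read as decreased cellular ATP (CellTiter-Glo luminescence, 30 min room temperature) after 24 hours compound exposure of 2500 lymphoblastoid LYMP2-022 cells/well at 37 C. Concentration-response data fitted with standard Hill equation for AC50.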
# [9] = target: Bile acid receptor (Homo sapiens) (UniProt Q96RI1); test: qHTS assay for small molecule antagonists of farnesoid X receptor signaling (AID 588526; calls by dose curve)
# How it was run: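 Antagonist mode: titrated compounds tested against chenodeoxycholic acid stimulation (normalized to 50 uM CDCA and DMSO) in GeneBLAzer HEK293T cells for 16 h. Beta-lactamase read by CCF4 fluorescence; IC50 from Hill fits.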
# [10] = target: Glucocorticoid receptor (Homo sapiens) (UniProt P04150); test: qHTS assay for small molecule agonists of glucocorticoid receptor signaling (AID 588532; active means well fitted curve in the direction sought with a large enough effect in the signal ratio, with a control signal flat; the % refers to the signal ratio); conditions: HeLa MMTV-bla, beta-lactamase ratio, agonist, 18 h; stronger effect = higher value; percent of dexamethasone control, DMSO zero
# How it was run: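 HeLa GRE-bla reporter cells; 18 h compound exposure at 37 C; 2 h CCF4 loading at room temperature; fluorescence at 460 and 530 nm; EC50 by Hill equation.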
# [11] = qHTS assay for small molecule antagonists of peroxisome proliferator-activated receptor delta signaling (AID 588535); conditions: HEK293T PPARd-UAS-bla, beta-lactamase FRET ratio, 18 h; 460 nm channel;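 further: cells co-treated with a PPAR-delta agonist as stimulator during compound exposure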
# How it was run: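 Fluorescence from CCF4-loaded GeneBLAzer PPAR-delta-UAS-bla HEK293T cells (2 hrs RT loading) quantified reporter inhibition after an 18 hr, 37 C compound exposure across a titration.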
# [12] = target: Peroxisome proliferator-activated receptor gamma (Homo sapiens) (UniProt P37231); test: qHTS assay for small molecule antagonists of peroxisome proliferator-activated receptor gamma signaling (AID 588537; active means well fitted inhibition curve with a large enough effect in the signal ratio, with a control signal flat, not every such curve was filed as active; the % refers to the signal ratio;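 further: reporter cells co-stimulated with 50 nM rosiglitazone agonist during compound treatment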)
# How it was run: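 Fluorescence at 460 and 530 nm (405 nm excitation) reported beta-lactamase cleavage of CCF4 after 2 h room-temperature loading. HEK293 reporter cells in 1% charcoal/dextran-treated FBS had received compound and rosiglitazone for 16 h.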
# [13] = qHTS assay for small molecule activators of the nuclear factor-kappa B (NF-kB) signaling pathway (AID 651749; active means well fitted activation curve with a large enough effect in the signal ratio; the % refers to the signal ratio; further: potency means the concentration at half of the fitted maximal effect); conditions: NF-kB-bla ME-180 cells, beta-lactamase FRET ratio, 16 h; activation: stronger effect = higher value
# How it was run: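 In this qHTS format, compounds acting as activators increase NF-kB-driven beta-lactamase in ME-180 cells, measured as disrupted FRET after 16 hr exposure at 37C and 5% CO2.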
# [14] = target: Peroxisome proliferator-activated receptor alpha (Homo sapiens) (UniProt Q07869); test: qHTS assay for small molecule agonists of the peroxisome proliferator-activated receptor alpha (PPARalpha) signaling pathway (AID 651778); conditions: PathHunter PPARalpha complementation, chemiluminescence, 6 h; stronger effect = higher value
# How it was run: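 Enzyme-fragment complementation assay in which ligand-bound PPARalpha translocates and forms an active enzyme that generates chemiluminescence. Cells were plated overnight, exposed to compound for 6 hr at 37 C, and then given detection reagent for 60 min at room temperature.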
# [15] = qHTS assay for cell viability of the p53RE-bla HCT-116 cell line (AID 743292); further: nearly all actives have a fitted effect of over 55% in size
# How it was run: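 Compound-exposed HCT-116 (p53RE-bla) cells, 4,000 per well, were kept 16 h at 37 C following a 5 h preincubation. Cell number was estimated from total ATP by CellTiter-Glo luminescence read after 30 min at room temperature.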
# [16] = KB-8-5-11 P-gp reporter qHTS against the NCATS DSHEA and TCM libraries (AID 1919977)
# How it was run: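 KB-8-5-11, 500 cells/well, DMEM/10% FBS without colchicine; 4 h attach; cpd titrations, 72 h, 37C/5% CO2; CellTiter-Glo, 30 min RT, luminescence.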
# [17] = Cell Viability - LYMP2-001 (AID 921); further: nearly all actives have a fitted effect of over 70% in size
# How it was run: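 Steps: seed 2500 lymphoblastoid cells/well; 5 hr, 37 C; add compound; 24 hr, 37 C; CellTiter-Glo reagent, 30 min room temperature; read luminescence. Concentration-response modeled by Hill equation for AC50.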
# [18] = MultiTox-Fluor Cytotoxicity Assay - LYMP1-003 - Live Cells (AID 962);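 further: cytotoxic hits lower the live-cell protease signal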
# How it was run: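 Live-cell protease activity (GF-AFC substrate, 405/510 nm, 60 min at room temperature) after 16 h, 37 C compound exposure of human lymphoblastoid LYMP1-003 cells; concentration-response fitted to the Hill equation for AC50.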
# [19] = Cell Viability - LYMP1-003 - Assay at 24 hr (AID 963)
# How it was run: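 Concentration-response qHTS: ATP loss measured by CellTiter-Glo luminescence after 24 h compound exposure at 37 C. Cells were LYMP1-003 human lymphoblastoid, 2500 per well. AC50 derived via standard Hill equation modeling.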
# [20] = target: Retinoic acid receptor RXR-alpha (Homo sapiens) (UniProt P19793); test: qHTS assay for small molecule antagonists of retinoid X receptor alpha signaling (AID 588546; active means well fitted inhibition curve with a large enough effect in the signal ratio, with a control signal flat, not every such curve was filed as active; the % refers to the signal ratio;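 further: cells stimulated with 9-cis-retinoic acid as agonist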); conditions: HEK293T RXRa-UAS-bla, beta-lactamase ratio, antagonist mode
# How it was run: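 Beta-lactamase reporter inhibition, read as CCF4 fluorescence ratio (ex 405, em 460/530 nm) after 2 h at RT. HEK293T UAS-bla cells, 2500/well, were stimulated with 9-cis-RA at 500 or 100 nM final alongside test compound for 18 h at 37 C.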
# Sequence of Retinoic acid receptor RXR-alpha (Homo sapiens) (P19793 whole entry, looked up): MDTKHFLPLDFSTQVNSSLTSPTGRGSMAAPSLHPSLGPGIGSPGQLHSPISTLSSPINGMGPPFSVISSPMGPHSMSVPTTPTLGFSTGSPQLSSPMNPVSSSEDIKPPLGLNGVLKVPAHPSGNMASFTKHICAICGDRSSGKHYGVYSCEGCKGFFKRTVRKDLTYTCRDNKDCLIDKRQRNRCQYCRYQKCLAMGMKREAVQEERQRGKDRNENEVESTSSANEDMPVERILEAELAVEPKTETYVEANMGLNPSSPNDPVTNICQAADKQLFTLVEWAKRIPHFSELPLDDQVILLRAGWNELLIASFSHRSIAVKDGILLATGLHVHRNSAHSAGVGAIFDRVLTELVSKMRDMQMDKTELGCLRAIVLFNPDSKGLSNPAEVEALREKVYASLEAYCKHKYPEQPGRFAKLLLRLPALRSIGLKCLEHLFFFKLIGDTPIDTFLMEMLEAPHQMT
# Sequence of Peroxisome proliferator-activated receptor alpha (Homo sapiens) (Q07869 whole entry, looked up, the tested form may be a part): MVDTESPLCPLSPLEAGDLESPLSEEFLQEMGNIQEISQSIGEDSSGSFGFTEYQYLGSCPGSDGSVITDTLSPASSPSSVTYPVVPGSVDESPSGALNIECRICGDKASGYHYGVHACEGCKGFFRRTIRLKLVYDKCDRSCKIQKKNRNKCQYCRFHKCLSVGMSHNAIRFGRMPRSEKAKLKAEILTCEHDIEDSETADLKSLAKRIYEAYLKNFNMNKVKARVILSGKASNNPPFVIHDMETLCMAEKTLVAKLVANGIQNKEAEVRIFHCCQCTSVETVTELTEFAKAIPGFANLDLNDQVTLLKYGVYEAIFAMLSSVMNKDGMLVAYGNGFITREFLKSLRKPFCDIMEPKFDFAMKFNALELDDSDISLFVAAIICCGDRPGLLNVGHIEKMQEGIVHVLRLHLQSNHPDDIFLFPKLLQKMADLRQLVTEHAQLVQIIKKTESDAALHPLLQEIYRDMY
# Sequence of Bile acid receptor (Homo sapiens) (Q96RI1 whole entry, looked up): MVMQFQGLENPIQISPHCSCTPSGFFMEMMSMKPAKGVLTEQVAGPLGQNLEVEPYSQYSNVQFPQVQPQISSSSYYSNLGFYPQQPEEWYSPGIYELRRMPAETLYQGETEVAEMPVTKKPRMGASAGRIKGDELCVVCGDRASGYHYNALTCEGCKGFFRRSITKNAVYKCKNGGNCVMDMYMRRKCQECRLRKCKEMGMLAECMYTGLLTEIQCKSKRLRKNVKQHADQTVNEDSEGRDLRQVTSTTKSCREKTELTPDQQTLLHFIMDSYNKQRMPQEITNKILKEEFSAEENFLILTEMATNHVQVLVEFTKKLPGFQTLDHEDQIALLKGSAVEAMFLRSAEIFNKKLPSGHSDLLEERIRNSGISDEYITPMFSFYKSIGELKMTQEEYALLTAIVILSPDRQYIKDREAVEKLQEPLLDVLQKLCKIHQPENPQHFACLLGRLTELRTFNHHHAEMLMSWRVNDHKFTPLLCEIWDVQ
# Sequence of Peroxisome proliferator-activated receptor gamma (Homo sapiens) (P37231 whole entry, looked up): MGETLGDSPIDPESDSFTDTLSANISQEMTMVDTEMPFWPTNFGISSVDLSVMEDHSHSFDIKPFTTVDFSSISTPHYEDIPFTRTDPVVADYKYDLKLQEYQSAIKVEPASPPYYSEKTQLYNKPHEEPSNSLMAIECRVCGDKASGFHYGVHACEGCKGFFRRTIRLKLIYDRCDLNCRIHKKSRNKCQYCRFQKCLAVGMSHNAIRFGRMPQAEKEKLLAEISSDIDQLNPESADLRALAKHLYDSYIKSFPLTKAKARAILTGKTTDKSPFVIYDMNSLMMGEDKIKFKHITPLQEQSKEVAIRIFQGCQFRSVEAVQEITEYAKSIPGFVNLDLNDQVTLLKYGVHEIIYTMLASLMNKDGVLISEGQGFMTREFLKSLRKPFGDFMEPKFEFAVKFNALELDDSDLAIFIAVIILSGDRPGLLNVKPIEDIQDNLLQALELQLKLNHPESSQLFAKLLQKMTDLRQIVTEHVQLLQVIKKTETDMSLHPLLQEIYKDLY
# Sequence of Glucocorticoid receptor (Homo sapiens) (P04150 whole entry, looked up): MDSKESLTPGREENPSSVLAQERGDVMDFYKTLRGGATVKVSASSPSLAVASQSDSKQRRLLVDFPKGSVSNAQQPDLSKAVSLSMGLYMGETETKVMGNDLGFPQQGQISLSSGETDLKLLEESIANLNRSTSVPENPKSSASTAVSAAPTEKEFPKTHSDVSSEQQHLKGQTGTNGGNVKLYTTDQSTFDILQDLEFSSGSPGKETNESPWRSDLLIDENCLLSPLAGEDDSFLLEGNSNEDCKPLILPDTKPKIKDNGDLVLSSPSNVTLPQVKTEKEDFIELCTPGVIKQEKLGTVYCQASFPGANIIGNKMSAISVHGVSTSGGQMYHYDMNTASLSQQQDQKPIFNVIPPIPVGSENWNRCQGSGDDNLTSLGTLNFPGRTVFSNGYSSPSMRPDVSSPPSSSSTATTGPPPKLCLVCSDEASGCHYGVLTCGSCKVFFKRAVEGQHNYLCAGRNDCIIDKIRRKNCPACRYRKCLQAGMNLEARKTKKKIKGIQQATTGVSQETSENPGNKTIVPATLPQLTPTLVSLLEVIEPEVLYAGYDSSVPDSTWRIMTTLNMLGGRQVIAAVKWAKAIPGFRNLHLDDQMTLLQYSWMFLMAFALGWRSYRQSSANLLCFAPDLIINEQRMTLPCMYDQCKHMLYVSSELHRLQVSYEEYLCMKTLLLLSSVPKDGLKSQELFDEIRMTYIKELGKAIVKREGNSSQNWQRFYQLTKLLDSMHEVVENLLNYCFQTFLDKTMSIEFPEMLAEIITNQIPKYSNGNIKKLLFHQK
smiles,measurement,setting,value
CC(O)CCl (centres undefined),Potency,[1],> 92 µM (inactive)
same,Potency,[2],> 92 µM (inactive)
same,outcome,[3],inactive
same,caspase-3 activation,[4],7.82% (inactive)
same,Potency,[5],inactive
same,Potency,[6],inactive
same,Potency,[7],inactive
same,Potency,[8],inactive
same,outcome,[9],inactive
same,activation,[10],-3.59% (inactive) and -2.54% (inactive)
same,max response,[11],-27.3% and -9.22%
same,Potency,[12],inactive
same,activation,[13],1% (inactive) and -0.134% (inactive)
same,max response,[14],-0.405% (inactive) and -1.63% (inactive)
same,Potency,[15],inactive
OCC1=C[C@@H](O)[C@@H]2C=CO[C@@H](OC3O[C@H](CO)[C@@H](O)[C@H](O)[C@H]3O)[C@H]12 (some centres undefined),Potency,[16],inactive
OCC(Br)CBr (centres undefined),Potency,[1],> 92 µM (inactive)
same,Potency,[2],> 92 µM (inactive)
same,outcome,[3],inactive
same,Potency,[17],inactive
same,Potency,[18],inactive
same,Potency,[19],inactive
same,Potency,[5],inactive
same,Potency,[6],inactive
same,Potency,[7],inactive
same,outcome,[9],inactive
same,activation,[10],4.78% (inactive)
same,max response,[11],7.4%
same,Potency,[12],inactive
same,max response,[20],1.29% (inactive)
same,max response,[14],-5.97% (inactive)
same,Potency,[15],inactive
C=CC(C)(CCC=C(C)C)OC(C)=O (centres undefined),Potency,[16],inactive
CC/C=C\C/C=C\C/C=C\C/C=C\CCCCC(=O)O,"activity change, negative = inhibition",[16],-0.921% [at 3.26 µM] (inactive)
CCCC(=O)Cl,Potency,[1],> 92 µM (inactive)
same,Potency,[2],> 92 µM (inactive)
same,caspase-3 activation,[4],6.16% (inactive)
same,Potency,[18],inactive
same,Potency,[19],inactive
same,Potency,[7],inactive
same,outcome,[9],inactive
same,activation,[10],7.24% (inactive)
same,Potency,[12],inactive
same,activation,[13],-0.622% (inactive)
same,max response,[14],-5.49% (inactive)
same,Potency,[15],inactive
Clc1cccc(C(Cl)(Cl)Cl)n1,Potency,[1],> 92 µM (inactive)
same,Potency,[2],> 92 µM (inactive)
same,outcome,[3],inactive
same,caspase-3 activation,[4],4.49% (inactive)
same,Potency,[17],inactive
same,Potency,[19],inactive
same,Potency,[7],inactive
same,Potency,[8],inactive
same,outcome,[9],inactive
same,Potency,[12],inactive
same,max response,[20],0.436% (inactive) and 2.35% (inactive)
same,Potency,[15],inactive
CC(=O)[O-].CC(=O)[O-].O.O.O.[Pb+2],Potency,[1],> 92 µM (inactive)
same,Potency,[2],> 92 µM (inactive)
same,outcome,[3],inactive
same,caspase-3 activation,[4],-9.48% (inactive) and -1.66% (inactive)
same,Potency,[17],inactive
same,Potency,[18],inactive
same,Potency,[5],inactive
same,Potency,[7],inactive
same,Potency,[8],inactive
same,max response,[14],-4.64% (inactive) and -4.52% (inactive)
same,Potency,[15],inactive
O=C(Cl)C(Cl)(Cl)Cl,Potency,[2],> 92 µM (inactive)
same,outcome,[3],inactive
same,Potency,[19],inactive
same,Potency,[6],inactive
same,Potency,[7],inactive
same,outcome,[9],inactive
same,activation,[10],-1.29% (inactive)
same,max response,[11],6.34%
same,max response,[20],2.98% (inactive)
same,activation,[13],-1.07% (inactive)
Clc1nc(Cl)nc(Nc2ccccc2Cl)n1,Potency,[1],> 92 µM (inactive)
same,Potency,[2],> 92 µM (inactive)
same,outcome,[3],inactive
same,caspase-3 activation,[4],-3.95% (inactive)
same,Potency,[18],inactive
same,Potency,[19],inactive
same,Potency,[5],inactive
same,Potency,[6],inactive
same,Potency,[8],inactive
same,activation,[10],0.42% (inactive) and 30.1% (inactive)
same,Potency,[12],inactive
same,max response,[20],8.47% (inactive)
same,Potency,[13],25.1 µM (active)
same,activation,[13],0.657% (inactive)
same,max response,[14],1.31% (inactive) and 8.11% (inactive)
same,Potency,[15],inactive
ClCBr,Potency,[1],> 92 µM (inactive)
same,Potency,[2],> 92 µM (inactive)
same,caspase-3 activation,[4],-5.04% (inactive)
same,Potency,[18],inactive
same,Potency,[19],inactive
same,outcome,[9],inactive
same,max response,[11],36.6%
same,Potency,[12],inactive
same,max response,[14],-7.14% (inactive)
same,Potency,[15],inactive
CCOP(=S)(OCC)Oc1ccc([N+](=O)[O-])cc1,Potency,[1],> 92 µM (inactive)
same,Potency,[2],> 92 µM (inactive)
same,outcome,[3],inactive
same,caspase-3 activation,[4],14.9% (inactive) and 4.17% (inactive)
same,Potency,[17],inactive
same,Potency,[18],inactive
same,Potency,[5],inactive
same,Potency,[8],inactive
same,activation,[10],1.36% (inactive) and 0.403% (inactive) and 5.24% (inactive)
same,max response,[11],12.5% and -2.14%
same,Potency,[12],inactive
same,activation,[13],-1.46% (inactive) and -0.889% (inactive) and 0.819% (inactive)
same,max response,[14],-0.408% (inactive) and 4.67% (inactive) and -3.29% (inactive)
same,Potency,[15],inactive
BrCCBr,Potency,[1],> 92 µM (inactive)
same,caspase-3 activation,[4],-15.1% (inactive)
same,Potency,[17],inactive
same,Potency,[5],inactive
same,Potency,[7],inactive
same,Potency,[8],inactive
same,activation,[10],2.21% (inactive) and 1.87% (inactive)
same,max response,[11],-6.18% and 14.8%
same,Potency,[12],inactive
same,max response,[20],9.69% (inactive) and -0.139% (inactive)
same,activation,[13],-0.199% (inactive) and 0.87% (inactive)
same,max response,[14],-2.04% (inactive) and -4.02% (inactive)
O=[N+]([O-])c1cccc2ccccc12,Potency,[2],> 92 µM (inactive)
same,outcome,[3],inactive
same,caspase-3 activation,[4],-1.57% (inactive)
same,Potency,[17],inactive
same,Potency,[18],inactive
same,Potency,[5],inactive
same,Potency,[6],inactive
same,Potency,[8],inactive
same,max response,[11],-7.08% and 18.1%
same,Potency,[12],inactive
same,activation,[13],-0.404% (inactive) and -0.717% (inactive)
same,max response,[14],-0.448% (inactive) and 0.96% (inactive)
same,Potency,[15],inactive
